Assay [1] is described as follows: qHTS assay to identify small molecule agonists of the hypoxia (HIF-1) signaling pathway - cell viability counter screen (AID 1224844; calls by dose curve; note: nearly all actives have a fitted effect of over 50% in size). The essentials: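 Cytotoxicity measured by CellTiter-Glo ATP luminescence in the wells also read for beta-lactamase signal. Cells were HRE-bla ME-180 (2,000/well, 0.5% dialyzed FBS), exposed to compounds for 17 h at 37C.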
(In general: In qHTS, concentration-response curves come from the screen itself.)

A short description of assay [2]: qHTS assay to identify small molecule agonists of H2AX (AID 1224845; active = well fitted activation curve with a large enough effect in the signal ratio in the repeat runs, not every such curve was filed as active; the % refers to the signal ratio). In a few lines: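 Wild-type CHO-K1 cells plated overnight, then exposed 3 hr at 37C to compounds at 15 concentrations (0.76% DMSO). Lysed, then HTRF anti-pH2AX(S139)-cryptate/anti-H2AX-d2 detection after 24 hr at room temperature; emissions 665 and 620 nm.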
The nature of assay [3]: qHTS assay to identify small molecule agonists of the hypoxia (HIF-1) signaling pathway (AID 1224846; active = well fitted activation curve with a large enough effect in the signal ratio in the repeat runs, not every such curve was filed as active; the % refers to the signal ratio). The essentials:
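Compounds added to ME-180 cells carrying hypoxia-response-element beta-lactamase reporter (0.5% dialyzed FBS, 5 h preplating), 17 h at 37C; agonist activity detected by CCF4-AM B/G FRET read-out.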

Assay [4] can be described thus: qHTS assay to identify small molecule agonists of H2AX - cell viability counter screen (AID 1224847; calls by dose curve; note: nearly all actives have a fitted effect of over 30% in size; note: potency is the fitted concentration of half-maximal effect). The essentials:
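Wild-type CHO-K1 cells (10% FBS medium) were plated overnight at 37C, exposed to compounds at 15 concentrations for 3 hr at 37C (0.76% DMSO final), and viability was read as CellTiter-Glo luminescence after 30 min at room temperature.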

Assay [5] in a line: qHTS RealTime-Glo MT Cell Viability Assay in HepG2 cells - 24 hour (AID 1224867). Note: nearly all actives have a fitted effect of over 50% in size. The essentials:
(§1)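 Compound treatment began 5 h after plating HepG2 cells (600/well) with NanoLuc luciferase and prosubstrate. Plates stayed at 37 C for 40 h; luminescence was captured at six time points, 0 h through 40 h.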

The nature of assay [6]: qHTS RealTime-Glo MT Cell Viability Assay in HEK293 cells - 32 hour (AID 1224868). Note: nearly all actives have a fitted effect of over 50% in size. Note: potency is the fitted concentration of half-maximal effect. The essentials: (§2)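 Quantitative high-throughput screen of the Tox21 10K library in HEK293: cells and RealTime-Glo reagents plated together, compound added at 5 h, luminescence monitored through 40 h at 37 C.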
A short description of assay [7]: A CellTox Green Cytotoxicity Assay to monitor cytotoxicity in HEK293 cells - 0 hour (AID 1224869). Note: nearly all actives have a fitted effect of over 50% in size. In a few lines: (§3)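 Fluorescence from a DNA-binding dye excluded by viable cells was measured repeatedly in the same HEK293 wells (600 cells/well) during continuous compound exposure at 37 C. Each assay gives one read point: 0, 8, 16, 24, 32 or 40 h.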
Assay [8] can be described thus: A CellTox Green Cytotoxicity Assay to monitor cytotoxicity in HEK293 cells - 40 hour (AID 1224871). Note: nearly all actives have a fitted effect of over 45% in size. The essentials: as §3
Assay [9] can be described thus: qHTS RealTime-Glo MT Cell Viability Assay in HEK293 cells - 16 hour (AID 1224872). Note: nearly all actives have a fitted effect of over 50% in size. Note: potency is the fitted concentration of half-maximal effect. In a few lines:
as §2

Assay [10] in a line: qHTS RealTime-Glo MT Cell Viability Assay in HepG2 cells - 8 hour (AID 1224873). Note: nearly all actives have a fitted effect of over 55% in size. In a few lines: (§4)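 HepG2 cells mixed with RealTime-Glo MT reagents (NanoLuc plus cell-permeant prosubstrate) were seeded at 600 cells/well, incubated 5 h at 37 C/5% CO2, then pinned with compounds in DMSO; nonlytic luminescence tracked viability during 40 h treatment.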
The nature of assay [11]: qHTS RealTime-Glo MT Cell Viability Assay in HEK293 cells - 40 hour (AID 1224874). Note: nearly all actives have a fitted effect of over 50% in size. Note: potency is the fitted concentration of half-maximal effect. The note with it: RealTime-Glo luminescence; max response: stronger effect = lower value. In a few lines:
(§5)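 Luminescence, which tracks viable cell number through reduction of the prosubstrate to a NanoLuc substrate, was read over continuous 37 C culture. Cells (600/well) were premixed with reagent and rested 5 h before 23 nL of compound in DMSO was pinned.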

Assay [12] in a line: A CellTox Green Cytotoxicity Assay to monitor cytotoxicity in HEK293 cells - 24 hour (AID 1224875). Note: series mostly up to about 77 µM; nearly all actives have a fitted effect of over 45% in size. The essentials:
as §3

Assay [13] is described as follows: A CellTox Green Cytotoxicity Assay to monitor cytotoxicity in HepG2 cells - 16 hour (AID 1224876). Note: nearly all actives have a fitted effect of over 45% in size. The essentials: (§6)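 Real-time cytotoxicity: fluorescence of a cell-impermeant cyanine dye binding DNA of dead HepG2 cells, measured repeatedly (0–40 h) during compound exposure at 37 C. Cells seeded 600/well with reagent, dosed after 5 h.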
Assay [14] can be described thus: qHTS RealTime-Glo MT Cell Viability Assay in HepG2 cells - 32 hour (AID 1224877). Note: nearly all actives have a fitted effect of over 55% in size. In a few lines:
as §1

The nature of assay [15]: A CellTox Green Cytotoxicity Assay to monitor cytotoxicity in HepG2 cells - 24 hour (AID 1224878). Note: nearly all actives have a fitted effect of over 45% in size. The essentials:
as §6

Assay [16] is described as follows: A CellTox Green Cytotoxicity Assay to monitor cytotoxicity in HepG2 cells - 40 hour (AID 1224879). Note: nearly all actives have a fitted effect of over 40% in size. In a few lines: as §6
A short description of assay [17]: qHTS RealTime-Glo MT Cell Viability Assay in HEK293 cells - 0 hour (AID 1224880). In a few lines: as §5
Assay [18] can be described thus: qHTS RealTime-Glo MT Cell Viability Assay in HepG2 cells - 40 hour (AID 1224870). Note: nearly all actives have a fitted effect of over 50% in size. In a few lines:
as §4

SMILES strings stand for the structures. Values joined by “and” are separate entries in the source; they are usually repeats but may differ in a detail not shown here. Equal entries are not always repeated. Results filed as inconclusive are left out. More than one record can exist for a structure, and the calls need not agree. Active and inactive are the calls of the source. Unless noted, calls come from the whole dose curve; as a rule, active = well fitted curve in the direction sought with a large enough effect in the repeat runs; inconclusive = weak or mixed curves; inactive = no such curve, though single readings can be large; an effect the other way counts as inactive or inconclusive.
% is set by controls: 0 for no effect and ±100 for the full control effect.

For `Clc1ccccc1-c1nnc(-c2ccccc2Cl)nn1`, the Potency result in [1], in assay [2], in assay [5], in [6], in assay [7] and in assay [8] was “inactive” throughout. Besides, the Potency result in assay [9], in assay [10], in assay [12], in assay [13], in assay [14] and in [15] was “inactive” throughout. For the same compound, the Potency entry in assay [16] and in assay [17] was “inactive” throughout. Also, the result in [3] was inactive. For the same compound, the Potency in assay [4] was 100 µM (active). In addition, the max response in [11] was -1.79% (inactive) and -6.1% (inactive).

On to `ClC(Cl)=C(Cl)C(Cl)=C(Cl)Cl`, for which the Potency result in [1], in assay [2], in assay [4], in [5], in [6] and in [7] was “inactive” in each case. The Potency entry in assay [18], in [8], in assay [9], in assay [12], in assay [13] and in assay [14] was “inactive” each time. For the same compound, the Potency result in [16] and in assay [17] was “inactive” throughout. Moreover, the result in assay [3] was inactive. Moreover, the max response in assay [11] is 3.65% (inactive) and 8.28% (inactive).

`c1ccc(C2CO2)cc1` (stereo not drawn): the Potency result in [1], in assay [2], in assay [4], in [5], in assay [6] and in assay [7] was “inactive” throughout. Also, the Potency result in assay [18], in [8], in [9], in [12], in [13] and in [14] was “inactive” in each case. Also, the Potency entry in assay [15] and in assay [17] was “inactive” each time. For the same compound, the compound was called inactive in assay [3]. The max response in assay [11] is -2.54% (inactive) and -3.91% (inactive).

As to `Cc1ccc([N+](=O)[O-])cc1`, the Potency result in assay [1], in assay [2], in assay [4], in [5], in assay [6] and in [7] was “inactive” throughout. In addition, the Potency result in assay [8], in assay [9], in assay [10], in [12], in [13] and in assay [14] was “inactive” each time. The Potency result in assay [15], in assay [16] and in assay [17] was “inactive” in each case. Besides, the result in assay [3] was inactive. Besides, the max response in assay [11] was 7.21% (inactive) and 12.5% (inactive).

As to `O=NN1CCOCC1`, the Potency entry in [1], in assay [2], in assay [4], in assay [5], in [7] and in [18] was “inactive” in each case. Moreover, the Potency entry in assay [8], in assay [12], in [13], in [14], in [15] and in assay [17] was “inactive” each time. In assay [3], the compound was called inactive. Besides, the Potency result in assay [6] is “inactive and 2.19 µM (active)”; in [9] it was “inactive and 3.47 µM (active)”; in assay [11], 1.95 µM (active). The max response in assay [11] was -0.852% (inactive).

The values above are taken from PubChem BioAssay (Tox21).
